CYP2C9 act: human CYP2C9 activators, primary screen, biochemical, luminescence. Cytochrome P450 2C9 (Homo sapiens), P11712. recombinant CYP2C9, luciferin-H conversion; stronger effect = higher value; factor 1 = untreated enzyme, 0 = blocked. activation factor at 5 µM. hit rate 1.4% among 96,000. AID 1024, 2008;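 active = activation factor of 2 or more for CYP2C9 at a 5 µM dose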;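 note: 0 = sulfaphenazole-blocked wells and 1 = vehicle-only wells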
CYP2C19 inh: blockers of cytochrome P450 2C19 activity – biochemical, luminescence, ADME assay, primary screen; inhibition, % at 5 µM; hit rate 21% among 96,000; CYP2C19 Supersomes, luciferin-H EGE luminescence, 30 min; AID 778, 2007;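 active = CYP2C19 inhibition above a set limit at 5 µM in the primary screen, cut at about 50% in these data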;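 note: plate controls were negative control wells for no effect and 2.5 mM tranylcypromine positive control for full effect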
CYP2C9 inh: blockers of cytochrome P450 2C9 activity – biochemical, luminescence, ADME assay, primary screen. P11712. CYP2C9 Supersomes, luciferin-H conversion. inhibition, % at 5 µM. hit rate 20% among 96,000;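 active = blocking of liver enzyme CYP2C9 beyond about 50% at 5 µM, limit read from the data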
CYP2C19 act: human CYP2C19 activators, primary screen, biochemical, luminescence | Cytochrome P450 2C19 (Homo sapiens), P33261 | recombinant CYP2C19, luciferin-H EGE luminescence; stronger effect = higher value; 0 = fully inhibited enzyme, 1 = untreated enzyme | activation factor at 5 µM | 96,000 tested, under 10 active;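 active = activation factor of at least 2 at 5 µM in the primary screen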;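 note: 0 = wells with 2.5 mM tranylcypromine and 1 = vehicle-only wells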
Cav3 T inh: Cav3.2 calcium influx blockers – cell-based, Fluo-4 calcium fluorescence, FDSS, MLSMR library, primary screen | Voltage-dependent T-type calcium channel subunit alpha-1H (Homo sapiens), O95180 | Cav3.2-expressing cells; stronger effect = lower value | B-score at 10 µM | hit rate 4% among 100,000 | AID 449739, 2010;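 active = single-dose well whose peak fluorescence ratio is a statistical outlier from its plate by either plate-standardised score or position-corrected B-score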
Active calls of the source: *; . = no result given. An excerpt weighted towards active compounds, which were near 27% of everything screened.

SMILES	CYP2C9 act	CYP2C19 inh	CYP2C9 inh	CYP2C19 act	Cav3 T inh
O=C(c1ccco1)N1CCN(C(=O)c2cc(-c3ccccn3)nc3ccc(Cl)cc23)CC1	0.1	53*	88*	0.5	0.66
CCOC(=O)c1[nH]c2ccccc2c1NC(=O)NC1CCCCC1	0.4	13	55*	0.9	0.73
Cc1ccc(-c2nnn(CC(=O)N(Cc3ccccc3)C(C(=O)NC(C)(C)C)c3ccncc3)n2)o1 (stereo not drawn)	0.6	50*	44	0.5	0.015
COc1cccc(CNc2cccc3cccnc23)c1O	2.2*	81*	-123	0.2	-2.7
CCOC(=O)c1[nH]c2ccc(F)cc2c1NC(=O)C(C)N1CCc2cc(OC)c(OC)cc2C1 (stereo not drawn)	0	91*	98*	0.1	0.13
CC(C)Sc1nc(N2CCOCC2)c2c(c1C#N)CC(C)(C)N(C)C2	0	64*	97*	0.4	1.7
Cc1ccc(NC(=O)CN(C)c2ccc(S(=O)(=O)N3CCN(C)CC3)cn2)cc1	0.4	29	56*	0.7	0.029
COc1ccc(-c2noc(CSc3nc(-c4ccccc4)cc(=O)[nH]3)n2)cc1	1.1	-18	-8	1.2	-1.4
CCSc1ccccc1C(=O)N1CCN(c2ccccc2F)CC1	0.4	54*	58*	0.5	-1.6
CCCOC(=O)/C(C(N)=NCc1ccccc1)=C(\O)OCCC	0.7	42	35	0.6	-2.1
CC(NC(=O)c1ccco1)C(c1cccs1)N1CCOCC1 (stereo not drawn)	0.7	64*	33	0.4	-0.52
CCOc1cccc2cc(-c3cn4cc(C)ccc4n3)c(=O)oc12	1.5	4	-54	1	0.47
N#CC1=C2C=CC=CN2CC1=O	0.9	-7	10	1.1	-0.16
O=S(=O)(NCCOc1ccccc1)c1ccc2ccccc2c1	2.1*	2	-105	1	0.043
COc1cccc(-c2nnc3sc(-c4ccc(C)cc4)nn23)c1	0.7	13	28	0.9	.
CCCc1[nH]nc2c1C(c1ccc(O)cc1OCC)C(C#N)=C(N)O2 (stereo not drawn)	0.5	76*	53*	0.2	0.65
CCn1c(Cc2c(C)[nH]c3ccccc23)n[nH]c1=S	0.9	91*	7	0.1	-0.52
Cc1cc(NC(=O)Cn2nc3c(cc2=O)CCCC3)ccc1Br	0.6	88*	39	0.1	-6.2*
CN(C(=O)CSc1nc(-c2ccccc2)cs1)C1CCS(=O)(=O)C1 (stereo not drawn)	4*	60*	-304	0.4	-0.23
COc1ccccc1C(=O)N1CCCC(c2nc(-c3cc(OC)c(OC)c(OC)c3)no2)C1 (stereo not drawn)	0.6	59*	45	0.4	1.4
CCn1c(=O)cc(SCC(=O)N2CCN(c3ccccc3OC)CC2)c2ccccc21	2.3*	43	-129	0.6	-0.76
Cc1oc(-c2ccc(Cl)cc2)nc1CN1CCC(C(=O)N2CCN(Cc3ccccc3)CC2)CC1	0.8	7	20	0.9	.
CCOc1ccc(NC(=O)c2ccncc2)cc1	0.3	73*	73*	0.3	-0.37
COc1ccccc1NS(=O)(=O)c1cc(C(=O)NCc2ccco2)ccc1C	0.7	61*	28	0.4	0.68
Cc1cc(C)n2nc(SCC(=O)N(C)Cc3ccccc3)nc2n1	1.2	-6	-22	1.1	1.1
SMILES	CYP2C9 act	CYP2C19 inh	CYP2C9 inh	CYP2C19 act	Cav3 T inh
Cc1cc(C(=O)NC(C)c2ccncc2)cs1 (stereo not drawn)	0.6	39	44	0.6	0.59
CC(C)CNC(=O)c1ccc(Cl)c(Cl)c1	0.9	32	9	0.7	0.56
Cc1ccc(NC(=O)N2CCC(O)(c3ccc(Cl)cc3)CC2)cc1	0.3	96*	71*	0	-4.3*
O=C1NC(O)(c2ccccc2)Oc2ccccc21 (stereo not drawn)	.	.	.	.	0.86
COc1cccc(-n2nnnc2SCC(=O)c2ccc(NC(C)=O)cc2)c1	0.9	15	7	0.8	-0.2
C=C(C)c1ccc(C(C)(C)NC(=O)N2CCN(C)CC2)cc1	1	19	4	0.8	0.87
Cc1ccc(NCCC(=O)c2cccc([N+](=O)[O-])c2)c(C)c1	0.6	75*	38	0.2	-1.8
COc1cccc(/C=N\NC(=O)c2sc(N)nc2C)c1OC	1	4	2	1	0.68
CCCCc1c(C)c2ccc(OC)c(/C(C)=N\O)c2oc1=O	0.7	25	34	0.7	.
O=C1CC(N2CCN(c3ccc(F)cc3)CC2)C(=O)N1Cc1ccc(N2CCCC2=O)cc1 (stereo not drawn)	0.8	22	20	0.8	0.46
C=C(C)Cn1c(C2CC(=O)N(c3ccccc3F)C2)nc2ccccc21 (stereo not drawn)	.	.	.	.	0.68
O=C(CN1C(=O)c2cccc3cccc1c23)NCc1ccncc1	1.3	46	-27	0.5	-0.58
O=C(Nc1ccc(F)cc1F)c1noc2c1CCC2	1.1	-9	-15	1.1	1.1
CC(C)(CNS(=O)(=O)c1ccc(F)cc1)CNS(=O)(=O)c1ccc(F)cc1	1	32	0	0.7	.
COc1ccccc1NC(=O)Cn1nnc(-c2ccccc2NC(=O)c2cccs2)n1	0.7	-1	26	1	0.11
O=C(CSc1nccn1-c1ccccc1)Nc1ccc2c(c1)OCO2	0.3	87*	74*	0.1	-0.2
CS(=O)(=O)N1c2ccccc2[C@]2([C@@]34C[C@H]5C(=O)N[C@@H](Cc6ccccc6)C(=O)N5[C@@H]3N(S(C)(=O)=O)c3ccccc34)C[C@H]3C(=O)N[C@@H](Cc4ccccc4)C(=O)N3[C@H]12	.	.	.	.	-0.13
Cc1cc(Nc2ccccc2)c2c([N+](=O)[O-])c(C)cc(C)c2n1	0.2	78*	81*	0.2	-0.097
Cc1nc(SCC(O)CCl)c([N+](=O)[O-])[nH]1 (stereo not drawn)	.	.	.	.	-0.49
COc1ccc2c(c1)O[C@H](c1ccc3c(c1)OCO3)[C@@H](O)C2=O	.	.	.	.	0.54
CN(C)c1nccc(Nc2ccccc2)c1C#N	0.5	51*	49	0.5	-0.65
CCOc1ccc(NC(=O)c2ccc(OC)cc2)cc1	1.1	-3	-7	1	-0.14
CSc1cccc(NC(=O)CN(c2cccc(C)c2)S(C)(=O)=O)c1	0.4	72*	62*	0.3	-4.3*
Cc1cc2c(c(=O)o1)C(C13C=CC(CC1)C3)C(C#N)=C(N)O2 (stereo not drawn)	0.2	72*	75*	0.3	.
COc1ccc(OC)c(CN(CCCN2CCOCC2)C(=O)Nc2ccccc2)c1	.	.	.	.	0.3
Cc1[nH]c2ccccc2c1/C=N/n1cnnc1	0.8	46	20	0.5	0.68
COc1ccc(-c2c(C)nn3c(N4CCN(Cc5ccccc5)CC4)cc(C)nc23)cc1OC	0.2	68*	85*	0.3	1.7
